Assay results reported in PubChem BioAssay AID2320 (National Center for Advancing Translational Sciences (NCATS), 2010).
Records with an inconclusive call do not appear. Calls of active or inactive are those of the source. The call rests on the fitted dose curve.

test: A qHTS for Small Molecule Inhibitors of Shiga Toxin (Confirmatory); conditions: Cell-based Shiga toxin protection reporter assay; series mostly up to 38.3 µM; activity, positive = inhibition of toxin: at the top concentration; further: nearly all actives have a fitted effect of over 75% in size; on activity, positive = inhibition of toxin: 0% is about no effect
Potency means the concentration at half of the fitted maximal effect.

Row | Structure (SMILES) | Potency | activity, positive = inhibition of toxin
1 | COc1ccccc1C(=O)CSc1nccn1C | 28.3 µM (active) | 
2 | COc1cccc(OC)c1OCCCOc1ccc(C)cc1Br |  | 28.7% (inactive)
3 | O=C(NNC(=O)c1nc(Cl)ccc1Cl)c1ccc(F)cc1 |  | 23.4% (inactive)
4 | O=C(Nc1ccc(Cl)cc1)C1CCN(C(=O)c2cccs2)CC1 |  | 22% (inactive)
5 | CCOc1ncccc1C(=O)Nc1c(C)n(C)n(-c2ccccc2)c1=O |  | -36% (inactive)
6 | Cc1ccc2c(c1)N(CC(=O)N1CCCC1)C(=O)CO2 |  | -17.2% (inactive)
7 | CCN1CCN(Cc2c(O)ccc3c(=O)c(-c4ccc(OC)c(OC)c4)c(C(F)(F)F)oc23)CC1 |  | 91.1% (inactive)
8 | CC(=O)c1ccc(NC(=O)C(C)Sc2nnc(C3CCCCC3)o2)cc1 (configuration not stated) |  | -2.82% (inactive)
9 | Cc1cccc(C(=O)NC(NCCc2ccccc2)C(Cl)(Cl)Cl)c1 (configuration not stated) |  | 24.6% (inactive)
10 | Cc1cc(C)n(-c2nc(SCCN(C)C)c3c4c(sc3n2)COC(C)(C)C4)n1 |  | -33.6% (inactive)
11 | COc1ccc2[nH]c(-c3ccccc3)cc(=O)c2c1 | 0.0711 µM (active) | 
12 | CSc1nc2ccc(N3C(=O)C4CCCCC4C3=O)cc2s1 (configuration not stated) |  | 29.6% (inactive)
13 | CON(C)S(=O)(=O)c1cccc(C(=O)NC2CCSc3ccccc32)c1 (configuration not stated) |  | -17.3% (inactive)
14 | O=C(Nc1ccccc1)c1ccccc1O | 14.2 µM (active) | 
15 | COc1ccc(NC(=O)c2cccnc2Nc2ccc(OC)cc2)cc1 |  | 49.4% (inactive)
16 | COc1cc(O)c2c(c1)oc(=O)c1c3cc(O)c(O)cc3oc21 | 7.98 µM (active) | 
17 | CC(=O)Nc1cccc(NC(=O)CSc2nc3ccccc3o2)c1 |  | -0.494% (inactive)
18 | O=C1ON=C(c2ccccc2)/C1=C/c1ccc(OS(=O)(=O)c2ccccc2)cc1 | 7.11 µM (active) | 
19 | O=S(=O)(c1ccsc1)N1CC=C(c2ccccc2)CC1 | 2.83 µM (active) | 

Row | Structure (SMILES) | Potency | activity, positive = inhibition of toxin
20 | COC(=O)c1ccc(NC(=O)Cc2ccc(F)cc2)cc1 | 5.65 µM (active) | 
21 | O=c1cc(-c2cccc(F)c2)[nH]c2ccc(Cl)cc12 |  | -10.8% (inactive)
22 | Cc1cnc(NC(=O)c2ccc(-c3nc4ccccc4s3)o2)s1 | 17.9 µM (active) | 
23 | CCCC(=O)Nc1cnc(NC(=O)c2cccc(F)c2)cc1C | 0.711 µM (active) | 
24 | COCCCNC(=O)NC(=O)c1ccccc1 |  | 8.48% (inactive)
25 | CCOC(=O)C1=C(C)NC(=O)NC1c1ccc(OCC(=O)Nc2ccccc2)c(OC)c1 (configuration not stated) |  | -50.5% (inactive)
26 | Cc1ccc([N+](=O)[O-])cc1NC(=O)CSc1nncn1-c1ccccn1 |  | 28.7% (inactive)
27 | CC1(C)Cc2c(cnn2-c2ccccc2)C(NC(=O)CCN2CCCCO2)C1 (configuration not stated) |  | 20.1% (inactive)
28 | CCCn1c(C)cc(/C=C(\C#N)C(=O)OCC(=O)Nc2ccc(OC)c(Cl)c2)c1C | 8.95 µM (active) | 
29 | O=C(c1cc2c(s1)-c1ccccc1OC2)N1CCN(c2ccccc2)CC1 |  | -19.8% (inactive)
30 | COc1ccccc1C(=O)Nc1ccc(N2CCN(C(C)=O)CC2)cc1 |  | 5.23% (inactive)
31 | COc1ccc(-c2cnc[nH]2)cc1 |  | 15.5% (inactive)
32 | Cc1c(NC(=O)c2ccc3c(c2)OCO3)cccc1-c1nc2ccccc2o1 | 20 µM (active) | 
33 | O=C(Cc1c[nH]c2ccccc12)NCc1ccc(Cl)cc1 |  | -8.01% (inactive)
34 | O=C(Sc1cccc2cccnc12)c1ccccc1Br | 8.95 µM (active) | 
35 | CC1CCCC(C)N1C(=O)Cn1nnc(-c2ccccc2)n1 (configuration not stated) |  | 9.73% (inactive)
36 | CC(=O)c1ccc(N2CCN(C(=O)c3ccc4nc[nH]c4c3)CC2)cc1 |  | 21.4% (inactive)
37 | CCOC(=O)N1CCN(S(=O)(=O)c2ccc(C(=O)NNc3nc4c(C)cc(C)cc4s3)cc2)CC1 | 0.04 µM (active) | 
